Data taken from PubChem BioAssay (Tox21).
Inconclusive results are not listed. Where a call stands in place of a potency, no number is given. The source made the active and inactive calls. Calls come from the whole dose curve; as a rule, active = well fitted inhibition curve with a large enough effect in the repeat runs; inconclusive = weak or mixed curves; inactive = flat fitted curve, though single readings scatter.

What follows are molecules tested against Luciferin 4-monooxygenase (Photinus pyralis) (UniProt P08659) (assay: qHTS assay to identify small molecule inhibitors of firefly luciferase (AID 1224835; note: nearly all actives have a fitted effect of over 25% in size)). Conditions: purified P. pyralis luciferase, luminescence inhibition; series mostly up to 115 µM.
From the text: U.S. Tox21 Program National Center for Advancing Translational Sciences [NCATS] NIH Chemical Genomics Center [NCGC] U.S. Environmental Protection Agency [EPA] National Institutes of Environmental Health Sciences [NIEHS] National Toxicology Program [NTP] U.S. Food and Drug Administration [FDA] Tox21 Assay Overview: Firefly (Photinus pyralis) luciferase is one of the most commonly used transcriptional reporters. Firefly luciferase reporter-gene assays are generally considered one of the most sensitive assay types (Wood, 1995; Wood, 1998). However, it was initially observed, in 1991, by Thompson et al., that compounds that resemble the substrates of firefly luciferase (FLuc) can act as competitive inhibitors of the enzyme, and that these compounds, upon interaction with luciferase in the cell, can actually stabilize the protein and increase its half-life. Previous profiling work by other groups to determine the prevalence of compounds that affect FLuc enzymatic activity (PubChem AID 411) identified that ~3% of the MLSMR library (then at ~72K) inhibited FLuc. […] Thus the Tox21 10K library is profiled for activity against FLuc using a biochemical assay of purified FLuc and KM concentrations of FLuc substrates (D-luciferin and ATP).
These assay plates were then treated with 23nL of compound or DMSO using a Kalypsys pin tool, which allows for delivery of a 6-point interplate titration of each compound to the assay plate (quantitative HTS.) 1 uL of firefly luciferase mix (containing 50 mM Tris acetate, pH 7.6, 0.04 uM P. pyralis luciferase, 0.01% Tween, 0.05% BSA and dH2O) was then delivered by FRD to each well. Luciferase activity was then measured using a ViewLux CCD imager.

Sequence of Luciferin 4-monooxygenase (Photinus pyralis) (P08659 whole entry, looked up): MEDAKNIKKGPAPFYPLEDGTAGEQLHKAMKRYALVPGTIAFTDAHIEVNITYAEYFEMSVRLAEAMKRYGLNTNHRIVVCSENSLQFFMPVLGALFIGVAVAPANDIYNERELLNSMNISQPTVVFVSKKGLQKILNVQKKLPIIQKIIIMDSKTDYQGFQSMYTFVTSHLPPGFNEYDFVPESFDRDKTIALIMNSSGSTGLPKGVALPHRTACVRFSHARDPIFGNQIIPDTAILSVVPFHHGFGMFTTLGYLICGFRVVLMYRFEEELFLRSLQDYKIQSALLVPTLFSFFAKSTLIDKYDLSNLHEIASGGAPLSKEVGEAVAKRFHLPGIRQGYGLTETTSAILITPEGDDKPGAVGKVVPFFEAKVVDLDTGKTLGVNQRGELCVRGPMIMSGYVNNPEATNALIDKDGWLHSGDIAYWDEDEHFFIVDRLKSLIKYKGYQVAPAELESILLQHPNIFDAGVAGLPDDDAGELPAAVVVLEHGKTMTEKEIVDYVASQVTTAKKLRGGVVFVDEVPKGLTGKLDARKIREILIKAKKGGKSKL

**Q.** With CC1C2CC(CC2C2CCCC(O)C2)C1(C)C (stereo not given) as the molecule, how does the Potency read?
**A.** Its Potency is “inactive”.

**Q.** How did the Potency turn out when Cc1occc1C(=O)Nc1ccc(C(=O)N2CCC(F)(F)/C(=C\C(=O)N3CCC(N4CCCCC4)CC3)c3ccccc32)cc1 was run?
**A.** Its Potency is “inactive”.

**Q.** For CCCOc1ccc(S(=O)(=O)N2CCN(CC)CC2)cc1-c1nc2c(CC)n(Cc3ccccn3)nc2c(=O)[nH]1, which Potency is on record?
**A.** The Potency was “inactive”.

**Q.** With OCCSc1ccccc1 as the molecule, how does the Potency read?
**A.** Its Potency is “inactive”.

**Q.** Which Potency does the source give for Cc1ccccc1N1C(=O)c2cc(S(N)(=O)=O)c(Cl)cc2NC1C (stereo not given) here?
**A.** Its Potency is “inactive”.

**Q.** CC1=NN(c2ccc(C(=O)O)cc2)C(=O)C1 was tested. Which Potency did it give?
**A.** The Potency was “inactive”.

**Q.** O=[N+]([O-])c1cccc(S(=O)(=O)NCCNS(=O)(=O)c2cccc([N+](=O)[O-])c2)c1 was tested. Which Potency did it give?
**A.** Its Potency is “inactive”.

**Q.** For COc1cc2ncnc(Nc3ccc(F)c(Cl)c3)c2cc1OCCCN1CCOCC1, which Potency is on record?
**A.** Its Potency is “inactive”.

**Q.** How did the Potency turn out when CCNC(=O)N1CCN(CCCC(c2ccc(F)cc2)c2ccc(F)cc2)CC1 was run?
**A.** The Potency was “inactive”.

**Q.** C=CCNc1nc(NCC=C)nc(N2CCN(C(c3ccc(F)cc3)c3ccc(F)cc3)CC2)n1 was tested. Which Potency did it give?
**A.** The Potency was “inactive”.

**Q.** COc1ccc(C(=O)c2cccc(O)c2)c(OC)c1 was tested. Which Potency did it give?
**A.** Its Potency is “inactive”.

**Q.** For OC/C(Br)=C(\Br)CO, which Potency is on record?
**A.** Its Potency is “inactive”.

**Q.** For CCOC(=O)c1ccccc1OC, which Potency is on record?
**A.** Its Potency is “inactive”.

**Q.** CNC(=S)NC was tested. Which Potency did it give?
**A.** The Potency was “inactive”.

**Q.** Oc1cc(O)c(Cl)cc1Cl was tested. Which Potency did it give?
**A.** Its Potency is “inactive”.

**Q.** Nc1ccc(S(=O)(=O)O)cc1 was tested. Which Potency did it give?
**A.** The Potency was “inactive”.

**Q.** For CC(C)CCCCCOC(=O)CCCCC(=O)OCCCCCC(C)C, which Potency is on record?
**A.** Its Potency is “inactive”.

**Q.** Which Potency does the source give for CC[C@H](NC(=O)c1cc(F)ccc1NS(=O)(=O)c1cccc2cccnc12)c1ccccc1 here?
**A.** Its Potency is “inactive”.

**Q.** Which Potency does the source give for COCc1c(C(C)C)nc(C(C)C)c(/C=C/[C@@H](O)C[C@@H](O)CC(=O)O)c1-c1ccc(F)cc1 here?
**A.** The Potency was “inactive”.

**Q.** CO[C@H]1O[C@H](CO)[C@@H](O)[C@H](O)[C@H]1O was tested. Which Potency did it give?
**A.** Its Potency is “inactive”.

**Q.** How did the Potency turn out when CCc1c2c(nc3ccc(OC(=O)N4CCC(N5CCCCC5)CC4)cc13)-c1cc3c(c(=O)n1C2)COC(=O)[C@]3(O)CC was run?
**A.** Its Potency is “inactive”.

**Q.** O=C(NCCCN1CCOCC1)c1ccc(Cl)cc1 was tested. Which Potency did it give?
**A.** The Potency was “inactive”.

**Q.** Which Potency does the source give for CCCOCCOCCO here?
**A.** The Potency was “inactive”.

**Q.** With CC1=CC(=O)CC(C)(C)C1(O)/C=C/C(C)=C\C(=O)O (stereo not given) as the molecule, how does the Potency read?
**A.** The Potency was “inactive”.

**Q.** Which Potency does the source give for CC(=O)N(c1onc(C)c1C)S(=O)(=O)c1ccc(N)cc1 here?
**A.** Its Potency is “inactive”.

**Q.** Which Potency does the source give for C[C@@H]1C[C@H]2[C@@H]3CCC4=CC(=O)C=C[C@]4(C)[C@@]3(F)[C@@H](O)C[C@]2(C)[C@H]1C(=O)CO here?
**A.** The Potency was “inactive”.

**Q.** For Cc1ccc(S)cc1, which Potency is on record?
**A.** Its Potency is “inactive”.

**Q.** Which Potency does the source give for Cc1nc2ccccc2s1 here?
**A.** Its Potency is “inactive”.

**Q.** Cc1cc(O)c(C(C)C)cc1Cl was tested. Which Potency did it give?
**A.** The Potency was “inactive”.

**Q.** Which Potency does the source give for CC1(C)C2=CCCC(C)(C)[C@]23CC[C@H]1C3 here?
**A.** The Potency was “inactive”.

**Q.** How did the Potency turn out when NC(=O)N(O)[C@@H]1COc2cc(OCc3ccccc3)ccc21 was run?
**A.** Its Potency is 1120 nM (active).

**Q.** c1cnc2c(n1)CCCC2 was tested. Which Potency did it give?
**A.** Its Potency is “inactive”.

**Q.** With CC1CC(=O)NN=C1c1ccc(NCC(C)(C)NCC(O)COc2cc(Cl)ccc2C#N)cc1 (stereo not given) as the molecule, how does the Potency read?
**A.** The Potency was “inactive”.

**Q.** Which Potency does the source give for CCOc1cc(N)c(Cl)cc1C(=O)NCC1CN(Cc2ccc(F)cc2)CCO1 (stereo not given) here?
**A.** The Potency was “inactive”.

**Q.** For O=C(CCCCCCCCC#CI)Oc1ccccc1, which Potency is on record?
**A.** The Potency was “inactive”.

**Q.** How did the Potency turn out when CC1(C)O[C@@H]2C[C@H]3[C@@H]4CCC5=CC(=O)C=C[C@]5(C)[C@H]4[C@@H](O)C[C@]3(C)[C@]2(C(=O)CO)O1 was run?
**A.** The Potency was “inactive”.

**Q.** With Cc1ccc(/C=N/n2c(-c3ccccc3)csc2=S)cc1 as the molecule, how does the Potency read?
**A.** Its Potency is “inactive”.

**Q.** With O=C(CS)OCCOC(=O)CS as the molecule, how does the Potency read?
**A.** The Potency was “inactive”.

**Q.** O=C(Nc1ccc([N+](=O)[O-])cc1)Nc1ccc([N+](=O)[O-])cc1 was tested. Which Potency did it give?
**A.** Its Potency is “inactive”.

**Q.** CC1=C(C=O)C(C)(C)CCC1 was tested. Which Potency did it give?
**A.** The Potency was “inactive”.
